Data taken from PubChem BioAssay.
For part of these data: Potency and affinity values are given separately. The source made the active and inactive calls. The rule behind the calls is not given here.

target: Plasmodium falciparum protein kinase 6 (PK6, PF3D7_1337100) (UniProt Q8IDW1); assay: PfPK6 kinase inhibitors, biochemical, TCAMS library (AID 1159586); conditions: recombinant PfPK6, Kinase-Glo ATP depletion luminescence
Sequence (Q8IDW1 1-305): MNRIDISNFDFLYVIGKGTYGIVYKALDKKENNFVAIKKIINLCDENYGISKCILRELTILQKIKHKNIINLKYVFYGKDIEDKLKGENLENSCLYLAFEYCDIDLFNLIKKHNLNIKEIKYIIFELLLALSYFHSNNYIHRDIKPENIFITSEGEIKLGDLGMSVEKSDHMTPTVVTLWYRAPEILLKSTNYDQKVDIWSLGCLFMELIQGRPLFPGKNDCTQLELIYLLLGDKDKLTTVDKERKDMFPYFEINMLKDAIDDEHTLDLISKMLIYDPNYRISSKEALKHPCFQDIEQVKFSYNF

outcome, inactive:
CC(=O)Nc1ccc(CN2CCCN(c3cc(NC(=O)c4cccc(C)c4)ccn3)CC2)cc1
O=C(NC1CC1)c1ccc(N2CCCC(COc3ccc4c(c3)CCCC4)C2)nc1 (stereo not drawn)
CC(C)(C)c1ccccc1OCCCON1C(N)=NC(N)=NC1(C)C
O=C(Nc1ccccc1)Nc1cccc(-c2cccc(-c3nc4ccc(F)cc4[nH]3)c2)c1
CC(C)c1ccc(NC(=O)c2ccc(C(=O)NC3CCN(Cc4ccsc4)C3)cc2)cc1 (stereo not drawn)
O=C(Nc1ccc(C(F)(F)F)cc1)NC1CCN(c2ccnc3ccccc23)C1 (stereo not drawn)
C=CCOc1ccc(CNC2CCN(Cc3ccccc3)CC2)cc1Br
COc1cccc(CN2CCCN(Cc3cccc(NC(=O)c4ccc(Cl)c(Cl)c4)c3)CC2)c1
Cc1cc2ccc(/C=C/C(=O)NC3CCC(CCN4CCc5ccc(C#N)cc5CC4)CC3)cc2[nH]1 (stereo not drawn)
CCC1N=C(N)N=C(N)N1OCCCOc1c(Cl)cc(Cl)cc1Cl (stereo not drawn)
NC(N)=NN=Cc1ccc2c(c1)Cc1ccccc1-2
Cc1ccc(S(=O)(=O)N(CCCNCc2cccc(O)c2)c2ccccc2)cc1
COc1cc(F)c2ncc(C#N)c(CCN3CCC(NCc4ccc5c(c4)OCCO5)CC3)c2c1
Nc1nc(N)c2c(Cl)c(N(Cc3ccccc3)Cc3ccccc3)ccc2n1
CCCN(CC1CC1)c1nc(C)nc2c(-c3ccccc3)cc(C)cc12
COc1ccc(-c2nc3c(N)nc(N)nc3nc2C(C)C)cc1
O=C(/C=C/c1ccc(C(F)(F)F)cc1)NCCCCCN1CCN(C(=O)Nc2ccc(Cl)cc2)CC1
Oc1ccc(Nc2nc(N3CCCC3)c3ccccc3n2)cc1
CCc1sc(CN(CCCNc2cc(=O)c3ccccc3[nH]2)Cc2sc(CC)c(Br)c2-c2ccsc2)c(-c2ccsc2)c1Br
COc1ccc(C(=O)N[C@@H](CC(C)C)C(=O)NC2CC[C@@H](C)N(C(=O)Nc3ccc(Cl)cc3)CC2=O)cc1OCCN1CCOCC1 (stereo partly drawn)
C[C@@H]1CN(c2ccnc3ccc(Sc4ccc(Oc5ccccc5)cc4)cc23)C[C@H](C)N1
O=C(Nc1ccc2c(c1)CCNCC2)Nc1ccc2ccccc2c1
O=C1CC(C(=O)Nc2cccc(-c3cccc(-c4nc5ccccc5[nH]4)c3)c2)c2ccccc2N1 (stereo not drawn)
CC(=O)c1cccc2[nH]c(C(=O)NC3CCC(CCN4CCc5ccc(C#N)cc5C4)CC3)cc12 (stereo not drawn)

target: Protein kinase 7 (PK7), Plasmodium falciparum 3D7 (PF3D7_0213400) (UniProt Q7YTF7); assay: inhibition of Plasmodium PK7 catalytic activity – biochemical, TCAMS antimalarial set, Kinase-Glo luminescence (AID 1159587); conditions: recombinant PfPK7, Kinase-Glo ATP depletion luminescence
Sequence (Q7YTF7 1-343): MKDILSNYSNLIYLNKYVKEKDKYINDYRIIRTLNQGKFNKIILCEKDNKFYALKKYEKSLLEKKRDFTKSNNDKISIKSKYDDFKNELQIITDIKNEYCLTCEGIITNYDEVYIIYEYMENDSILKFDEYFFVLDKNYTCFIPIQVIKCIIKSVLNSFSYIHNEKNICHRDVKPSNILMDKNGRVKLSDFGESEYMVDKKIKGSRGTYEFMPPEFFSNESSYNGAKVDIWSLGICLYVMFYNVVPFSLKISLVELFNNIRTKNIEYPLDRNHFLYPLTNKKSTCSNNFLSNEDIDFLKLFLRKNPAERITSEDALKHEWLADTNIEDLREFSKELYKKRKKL

outcome, inactive:
O=C(/C=C/c1ccc(Cl)c(Cl)c1)N1CCC(CCCN2CCC(c3c[nH]c4ccc(O)cc34)CC2)CC1
C=CCOC(=O)N1CCC(CNCc2cccc(-c3ccc(-c4nc5c(C)cccc5[nH]4)cc3)c2)C1 (stereo not drawn)
CO/C(=C\C=C\c1cc2cc(Cl)c(Cl)cc2[nH]1)C(=O)NC1C[C@H]2CCC[C@@H](C1)N2C (stereo partly drawn)
Nc1ncc(-c2ccccc2)cc1-c1nc2cc(Cl)c(F)cc2[nH]1
Cc1cccc2[nH]c(-c3ccc(-c4ccc(CN5CC(C)OC(C)C5)cc4)cc3)nc12 (stereo not drawn)
CCCCCc1cnc2nc(N)nc(N)c2c1
Nc1cccc(CNCc2cccc(-c3ccc(-c4nc5ccccc5[nH]4)cc3)c2)c1
CCCC(CCC)n1ccc2c3c(N)nc(N)nc3ccc21
COc1cccc(OC)c1C(=O)N1CCC2(CC1)C(=O)N(CC(=O)NC1CCCCC1)CN2c1ccccc1
Cc1cc(N[C@@H](Cc2ccccc2)C(=O)NCc2cccs2)nc(NCCc2ccccn2)n1
OCC1CCN(Cc2ccc(-c3ccc(-c4nc5ccccc5[nH]4)cc3)cc2)CC1
COc1cc(C(=O)N2COCC(CCCN3CCC(N4CCCC4)CC3)(c3ccc(Cl)c(Cl)c3)C2)cc(OC)c1OC (stereo not drawn)
COc1ccc2c(CCNc3nc(SC)ncc3C(=O)NCCc3ccc(F)cc3)c[nH]c2c1
CCn1c(C2CCN(CCC3CCN(C(=O)/C=C/c4ccc(Cl)c(Cl)c4)CC3)CC2)nc2ccccc21
CCN(CC)CCN(Cc1ccc(-c2ccc(C(F)(F)F)cc2)cc1)C(=O)Cn1c(/C=C/c2ccco2)nc(=O)c2ccccc21
CC(=O)Nc1ccc(CN2CCCN(c3cc(NC(=O)c4cccc(C)c4)ccn3)CC2)cc1
O=C(NC1CC1)c1ccc(N2CCCC(COc3ccc4c(c3)CCCC4)C2)nc1 (stereo not drawn)
CC(C)(C)c1ccccc1OCCCON1C(N)=NC(N)=NC1(C)C
O=C(Nc1ccccc1)Nc1cccc(-c2cccc(-c3nc4ccc(F)cc4[nH]3)c2)c1
CC(C)c1ccc(NC(=O)c2ccc(C(=O)NC3CCN(Cc4ccsc4)C3)cc2)cc1 (stereo not drawn)
O=C(Nc1ccc(C(F)(F)F)cc1)NC1CCN(c2ccnc3ccccc23)C1 (stereo not drawn)
C=CCOc1ccc(CNC2CCN(Cc3ccccc3)CC2)cc1Br
COc1cccc(CN2CCCN(Cc3cccc(NC(=O)c4ccc(Cl)c(Cl)c4)c3)CC2)c1
Cc1cc2ccc(/C=C/C(=O)NC3CCC(CCN4CCc5ccc(C#N)cc5CC4)CC3)cc2[nH]1 (stereo not drawn)
CCC1N=C(N)N=C(N)N1OCCCOc1c(Cl)cc(Cl)cc1Cl (stereo not drawn)
NC(N)=NN=Cc1ccc2c(c1)Cc1ccccc1-2
Cc1ccc(S(=O)(=O)N(CCCNCc2cccc(O)c2)c2ccccc2)cc1
COc1cc(F)c2ncc(C#N)c(CCN3CCC(NCc4ccc5c(c4)OCCO5)CC3)c2c1
Nc1nc(N)c2c(Cl)c(N(Cc3ccccc3)Cc3ccccc3)ccc2n1
CCCN(CC1CC1)c1nc(C)nc2c(-c3ccccc3)cc(C)cc12
COc1ccc(-c2nc3c(N)nc(N)nc3nc2C(C)C)cc1
O=C(/C=C/c1ccc(C(F)(F)F)cc1)NCCCCCN1CCN(C(=O)Nc2ccc(Cl)cc2)CC1
Oc1ccc(Nc2nc(N3CCCC3)c3ccccc3n2)cc1
CCc1sc(CN(CCCNc2cc(=O)c3ccccc3[nH]2)Cc2sc(CC)c(Br)c2-c2ccsc2)c(-c2ccsc2)c1Br
COc1ccc(C(=O)N[C@@H](CC(C)C)C(=O)NC2CC[C@@H](C)N(C(=O)Nc3ccc(Cl)cc3)CC2=O)cc1OCCN1CCOCC1 (stereo partly drawn)
C[C@@H]1CN(c2ccnc3ccc(Sc4ccc(Oc5ccccc5)cc4)cc23)C[C@H](C)N1
O=C(Nc1ccc2c(c1)CCNCC2)Nc1ccc2ccccc2c1
O=C1CC(C(=O)Nc2cccc(-c3cccc(-c4nc5ccccc5[nH]4)c3)c2)c2ccccc2N1 (stereo not drawn)
CC(=O)c1cccc2[nH]c(C(=O)NC3CCC(CCN4CCc5ccc(C#N)cc5C4)CC3)cc12 (stereo not drawn)
